Test results published in PubChem BioAssay (Tox21).
Results filed as inconclusive are left out. Entries that show only a call come without a potency. Activity calls are given as the source filed them. Calls come from the whole dose curve; as a rule, active = well fitted cell-killing curve with a large enough effect in the repeat runs; inconclusive = weak or mixed curves, or effect the other way; inactive = flat fitted curve, though single readings scatter.

assay: cAMP Responsive Elements (CRE) small molecule agonists, cell-based qHTS assay: qHTS cell viability counter screen (AID 2060914); details: CRE-bla HEK293T viability, CellTiter-Glo luminescence, 5 h; series mostly up to 92.4 µM;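 note: viability read after 3 h of compound exposure; nearly all actives have a fitted effect of over 50% in size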
Text: National Center for Advancing Translational Sciences [NCATS]
Division of Preclinical Innovation [DPI]
U.S. Environmental Protection Agency [EPA]
National Institutes of Environmental Health Sciences [NIEHS]
National Toxicology Program [NTP]
U.S. Food and Drug Administration [FDA]
CREB (cyclic-AMP Responsive Element Binding Protein) is a cellular transcription factor. It binds to certain DNA sequences called cAMP Responsive Elements (CRE) and regulates the transcription of the genes. […] This cell line can be used to find agonists/antagonists of the cyclic AMP signaling pathway. The activation of the report gene under culture conditions can be detected by fluorescence intensity. This cell line has been used to screen the Tox21 10K compound library to identify agonists that induce oxidative stress. The cytotoxicity of the Tox21 compound library against the CRE-bla cell line was tested in parallel by measuring the cell viability using CellTiter-Glo assay (Promega, Madison, WI) in the same wells.
Tox21 Assay Protocol Summary:
CRE-bla Hek 293T cells were suspended in assay medium (DMEM containing 10% dialyzed FBS, 0.1 mM NEAA, 1 mM sodium pyruvate and 25 mM HEPES) and dispensed at 2,000 cells/5 uL /well into 1536-well black wall/clear bottom plates using a Multidrop Combi (ThermoFisher Scientific, Waltham, MA) dispenser. After the assay plates were incubated at 37 C/5% CO2 for 18 hrs, 23 nL of compounds dissolved in DMSO, positive controls or DMSO only was transferred to the assay plate by a pintool workstation (Kalypsys, San Diego, CA). After the plates were incubated at 37 C/5% CO2 for 3 hrs, 1 uL of LiveBLAzer B/G FRET substrate (Invitrogen, Carlsbad, CA) was added to each well using Bioraptr Flying Reagent Dispenser (FRD, Aurora Discovery, San Diego, CA). The plates were incubated at room temperature for 2 h, then fluorescence intensities were measured using an Envision plate reader (PerkinElmer, Shelton, CT) at Excitation 405nm, Emission 460nm and 530nm. The % activity was determined from the ratio of 460nm/530nm. For cell viability readout that measures cytotoxicity, 4 uL /well of CellTiter-Glo reagent was added into the assay plates using Bioraptr FRD. After 30 min incubation at room temperature, the luminescence intensity in the assay plates was measured using a ViewLux (PerkinElmer, Shelton, CT) plate reader.
Potency is the fitted concentration of half-maximal effect.

| Structure (SMILES) | Potency | activity change, negative = cytotoxicity |
| --- | --- | --- |
| c1ccc(-c2nc[nH]c2-c2ccccc2)cc1 | inactive | – |
| CCCNCC(O)COc1ccccc1C(=O)CCc1ccccc1 (stereo not given) | inactive | – |
| O=c1[nH]cnc2ccccc12 | inactive | – |
| COc1cc([C@@H]2c3cc4c(cc3[C@H](O)[C@H]3COC(=O)[C@H]23)OCO4)cc(OC)c1OC | inactive | – |
| CCN(CC)CCNC(=O)COc1ccc(Cl)cc1 | inactive | – |
| c1ccc2c(c1)CCCC2C1=NCCN1 (stereo not given) | inactive | – |
| O=C(O)c1ccccc1OP(=O)(O)O | inactive | – |
| CC(C)(C)C1(CCc2ccc(Cl)cc2)CO1 (stereo not given) | inactive | – |
| CN=C(NC#N)Nc1ccc(C2=NNC(=O)CC2C)cc1 (stereo not given) | inactive | – |
| CCCCCCCCCCCCCC[n+]1ccccc1 | 61.1 µM (active) | – |
| CCSC(=O)N(CC(C)C)CC(C)C | inactive | – |
| Nc1ccc(N)c(Cl)c1 | inactive | – |
| COc1ccc(OC)cc1 | inactive | – |
| Cc1ccc(C(C)NC(=O)[C@@H](NC(=O)OC(C)C)C(C)C)cc1 (stereo not given in full) | inactive | – |
| O=[N+]([O-])c1ccccc1C(F)(F)F | inactive | – |
| C=COCC1CCC(COC=C)CC1 (stereo not given) | inactive | – |
| N=C(N)c1ccc(OCCCCCOc2ccc(C(=N)N)cc2)cc1 | inactive | – |
| Cc1ccc(C)c(O)c1C | inactive | – |
| COc1cc(C(=O)N2CCCCCCC2)cc(OC)c1OC | inactive | – |
| O=C(Cl)c1cc(Cl)cc(Cl)c1 | inactive | – |

| Structure (SMILES) | Potency | activity change, negative = cytotoxicity |
| --- | --- | --- |
| C[n+]1ccn(Cc2ccccc2)c1 | inactive | – |
| C1COCCO1 | inactive | – |
| CC1=C(/C=C/C(C)=C/C=C/C(C)=C\C=O)C(C)(C)CCC1 | inactive | – |
| CC12CCCC=C1C(=O)OC2=O (stereo not given) | inactive | – |
| Cc1cc(CCN2CCN(c3nsc4ccccc34)CC2)cc2c1NC(=O)CC2(C)C | 68.6 µM (active) | – |
| CN1C(C)(C)CCCC1(C)C | inactive | – |
| CC1=Nc2ccc3ccccc3c2C1(C)C | inactive | – |
| CCCCCCCCCCCCCCCCCC#N | inactive | – |
| CN(C)/N=N/c1nc[nH]c1C(N)=O | inactive | – |
| Fc1ccccc1[C@@H](F)COC1CCC(Nc2ncnc3[nH]ncc23)CC1 (stereo not given in full) | inactive | – |
| O=C(O)CN(CCN(CC(=O)O)CC(=O)O)CCN(CC(=O)O)CC(=O)O | – | 3.54% [at 18.9 µM] (inactive) |
| Cc1ccc(Nc2nccc(N(C)c3ccc4c(C)n(C)nc4c3)n2)cc1S(N)(=O)=O | inactive | – |
| NS(=O)(=O)c1cc2c(cc1Cl)NC(C(Cl)Cl)NS2(=O)=O (stereo not given) | inactive | – |
| CCN(CC)CCNC(=O)c1cc(S(C)(=O)=O)ccc1OC | inactive | – |
| Cc1ccccc1C(=O)Nc1ccc(C(=O)N2CCCC(N(C)C)c3ccccc32)cc1 (stereo not given) | inactive | – |
| CC(C)C[P+](C)(CC(C)C)CC(C)C | inactive | – |
| C#C[C@]1(O)CC[C@H]2[C@@H]3CCC4=Cc5oncc5C[C@]4(C)[C@H]3CC[C@@]21C | inactive | – |
| COC(=O)CC(=O)OC | inactive | – |
| CC(C)OC(=O)CCC(=O)OC(C)C | inactive | – |
| CCc1cccc(C)c1N(C(=O)C(=O)O)C(C)COC (stereo not given) | inactive | – |
